Shown is part of a subset that was picked to be rich in hits.
Pf Dd2 growth: qHTS Primary assay for Inhibitors of Plasmodium falciparum Dd2 growth in vitro | actives 4.3% (n = 120,000) | Potency, µM (doses to about 28.9 µM), inactives show at the top dose activity, negative = inhibition, actives largely listed as inhibitors | P. falciparum Dd2 growth, SYBR Green, 72 h; active means well fitted inhibition curve with a large enough effect;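 further: plate controls were DMSO vehicle for no effect and reference drug for full effect; nearly all actives have a fitted effect of over 65% in size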
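Readout: SYBR Green fluorescence, 485 nm excitation, 535 nm emission, after ~16 h lysis at 37C. Before that, Dd2-infected red cells (2.5% hematocrit) grew 72 h with compound, 29 uM top final concentration.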
An asterisk follows results filed as active; i = inactive; [ ] = another dose, or the depositor's remark. Potency means the concentration at half of the fitted maximal effect.

SMILES | Pf Dd2 growth
CCC(Sc1nc2cc3c(cc2c(=O)n1CCCC(=O)NCc1ccc(OC)cc1)OCO3)C(=O)NCCCOC (centres undefined) | i
Cc1ccc(-n2c(C3CCN(C(=O)c4ccc(C)nc4)CC3)n[nH]c2=O)cc1 | -13.2%
COc1cccc(NC(=O)c2sc3nc(C)c(C(=O)Nc4ccc(C)cc4C)c(-c4ccc(Br)cc4)c3c2N)c1 | 8.91µM*
Cc1ccc(CN2C(=O)c3ccccc3Sc3ccc(C(=O)N4CCC5(CC4)OCCO5)cc32)cc1 | 8.91µM*
CCCCOc1ccc(CNC(=O)c2ccc(-c3nc(CN4CCc5ccccc54)c(C)o3)cc2)cc1 | -25.1%
COCCCNC(=O)C1COC2(CCCCC2)N1C(=O)c1c(OC)cccc1OC (centres undefined) | 6.31µM*
CSc1nc(NCCOC(C)=O)c(C#N)c(-c2ccc(C(C)(C)C)cc2)n1 | 10µM*
Cc1cnc(-c2ccccc2)n1C1CCCN(C(=O)COc2ccc(F)cc2)C1 (centres undefined) | 2.82µM*
O=C(O)C[C@@H]1CCN(C(=O)COc2ccccc2)C[C@@H]1CCN1CCN(c2cccc(C(F)(F)F)c2)CC1 | i
CCc1ccccc1NC(=O)C1CCCN(S(=O)(=O)c2cccc3nsnc23)C1 (centres undefined) | -24.5%
CCCN(CCC)CCCNC(=O)C1CCCN(S(=O)(=O)c2cccc3nsnc23)C1 (centres undefined) | -19.1%
Cc1c(CNC(=O)c2ccc3nc(-c4ccc(F)cc4)cn3c2)cnn1C | -14.6%
COc1ccc(C(=O)Nc2ccc(C(O)[C@H]3COCC(=O)N3CC(C)C)cc2)cc1 (some centres undefined) | i
Cc1ccc(-n2c(C3CCN(C(=O)c4ccccc4F)CC3)n[nH]c2=O)cc1 | -20.0%
Cc1ccc(-c2nc(C(=O)N3CCN(Cc4ccc5c(c4)OCO5)CC3)no2)cc1 | 11.2µM*
COCCNC(=O)[C@@H]1CCC[C@@H](NC(=O)c2cc(C)on2)CN(C)C(=O)C1 | 1.9%[44.1 µM]
Cc1ccc(OCCC2CCN(C(=O)c3ccccc3F)C2)cc1 (centres undefined) | i
COc1ccc(CNC(=O)c2ccc3c(c2)N(Cc2cccc(Cl)c2)C(=O)c2ccccc2S3)c(OC)c1 | 11.2µM*
CC(C)N1CCN(CCN2CC3(CCN(C(=O)CCN)CC3)OC2=O)CC1 | 12.4%
COc1ccc(CNC(=O)[C@@H]2Cc3nc[nH]c3CN2C(=O)NC2CCCCC2)cc1 | 3.2%[44.1 µM]
COc1cc(Cl)ccc1C(=O)N1[C@@H]2CC[C@H]1CC(NC(=O)c1ccncc1)C2 (some centres undefined) | 0.3%
Cn1c(CO[C@H]2CN(Cc3ccncc3F)C[C@H]2F)nc2ccccc21 | 18.0%[44.1 µM]
O=C(CCn1ccc(=O)[nH]c1=O)N1CCN(Cc2ccccc2)CC(O)C1 (centres undefined) | -16.5%
CC(=O)N1CCN(C(=O)C2(C)CCc3cnc(Nc4ccccc4)nc32)CC1 (centres undefined) | 21.2%[44.1 µM]
O=C(Nc1ccccc1CCc1ccccn1)C1CCN(c2cnn(Cc3ccccc3)c(=O)c2)C1 (centres undefined) | 4.47µM*
SMILES | Pf Dd2 growth
CCOC(=O)c1cnc2cc(C(F)(F)F)ccc2c1Nc1cc(C)ccc1OC | 9.0%
Cc1nc(-c2ccccc2)cc([C@H]2CN3CC[C@H]2C[C@@H]3CN(Cc2ccco2)Cc2ccco2)n1 | 1.12µM*
CC(C)CCN1CCC(N2CCN(C(=O)c3ccsc3)CC2)C1=O (centres undefined) | -14.3%
CC(C)c1nc2c(c(-c3ccc(O)cc3)n1)CN(Cc1cccc(C(F)(F)F)c1)CC2 | 2.51µM*
COc1ccc(NC(=O)c2ccc(CN3C(=O)NC4(CCOCC4)C3=O)cc2)cc1OC | 1.1%
C[S+](=O)([O-])N1Cc2ccccc2CC2(CCCN(Cc3ccccn3)C2)C1 (centres undefined) | -29.4%
Cc1cc(C(=O)N2C[C@@H](COCC3CC3)[C@H](c3ccncc3)C2)on1 | 7.3%
Cc1ccc(-c2nc(C(=O)NCc3ccc4c(c3)OCO4)no2)cc1 | i
CC(C)=CCN1Cc2ccccc2NC(=O)C12CCNC2 (centres undefined) | -13.7%[44.1 µM]
CCC(C)NC(=O)C(NC(=O)c1cccs1)C1CCN(C(=O)c2ccccc2F)CC1 (centres undefined) | -10.0%
CC(C)c1nc2c(c(-c3ccc(O)cc3)n1)CN(C(=O)c1ccccc1F)CC2 | -7.9%
COc1nccnc1NC1CCN(C(=O)c2cccc(C)c2)CC1 | 40.1%[5.79 µM]
Cc1cc(F)ccc1NC(=O)c1sc2nc(-c3cccs3)ccc2c1N | -6.4%
COC(=O)c1scc(-c2ccc(C)cc2)c1S(=O)(=O)Nc1ccc(NC(C)=O)cc1 | i
Cc1cn2nc(C(=O)Nc3ccccc3C)cc2c(N(C)Cc2ccccc2)n1 | -13.5%
Cc1ncsc1CN1C(=O)CO[C@H](c2ccc(NS(C)(=O)=O)cc2)[C@H]1CO | 31.1%[44.1 µM]
c1ccc(CCCN2CC[C@H](c3nc4ccccc4[nH]3)C2)cc1 | i
Cc1ccc(C2C=C(c3ccc(Cl)cc3)Nc3nc(NS(=O)(=O)c4ccccc4)nn32)cc1 (centres undefined) | 19.6%
O=C(c1ccc(C(F)(F)F)cc1)N1CCC2(CC1)C(=O)Nc1ccccc12 | -3.1%
COc1cccc(-c2cnc3[nH]cc(CC(N)=O)c3c2)c1 | i
CN(CC1CCOCC1)C(=O)c1c(F)cccc1Cl | 24.4%
C#C[C@H]1CN2CC[C@H]1C[C@@H]2CNCc1ccc(C(C)C)cc1 | i
CC1=C(C(=O)Nc2cccnc2)C(c2ccccc2Cl)n2nc(-c3ccccc3)nc2N1 (centres undefined) | -6.7%
COc1ccc(C(=O)N2CC[C@@H]3CN(S(C)(=O)=O)[C@@H]3C2)cn1 | 41.5%
COCCN(CCOC)c1ncnc2c1c(-c1ccccc1)cn2-c1ccc(C)c(Cl)c1 | 11.2µM*
SMILES | Pf Dd2 growth
CN1CCN(Cc2cccc(OC(F)F)c2)CC1CCO (centres undefined) | -18.7%
CC(C)c1noc(CC2CCN(C(=O)c3ccc(C(C)(C)C)cc3)CC2)n1 | 7.94µM*
Cc1cccc(CN2CCC(CNc3ncnc4onc(-c5ccc(Cl)cc5)c34)CC2)c1 | -6.1%
O=C(c1ccccc1Cl)N1CCC(c2nc3ccccc3s2)CC1 | 88.2%
CC1=C[C@@H](CO)[C@H](C(C)C)C[C@H]1CC(=O)NCc1ccc(C(F)(F)F)cc1 | -13.8%[44.1 µM]
COc1ccc(CCNC(=O)c2ccc3c(c2)N(Cc2ccccc2C)C(=O)c2ccccc2S3)cc1OC | i
CCC1(N2CCN(C(=O)COc3cccc(Cl)c3)CC2)CCN(C(=O)NC)C1 (centres undefined) | 10µM*
CCN1CCC2(CCC1=O)CN(Cc1cccc3cccnc13)CCN2C (centres undefined) | -24.2%
COc1ccc(-c2nccn3cc(C(=O)O)nc23)cc1 | 26.3%
O=C(c1ccccc1)N1CCN2C(=O)N(Cc3ccccc3)C(=O)[C@H]2C1 | i
COc1cc(=O)n2c(c1C(=O)Nc1cc(Cl)ccc1F)CCCC2 | 6.8%
CCOCCOC1CCN(C(=O)c2c[nH]c3ccccc23)CC1 | 14.9%
COCCNC(=O)C[C@@H]1C[C@H]2O[C@H](CNC3CCCC3)[C@@H](O)[C@H]2O1 | 22.9%[44.1 µM]
COc1cc(C(=O)NCC(c2cccnc2)N2CCc3ccccc3C2)cc(OC)c1OC (centres undefined) | -25.5%
O=C(Nc1nccs1)c1ccc2c(c1)OCCN(C1CCC1)C2 | 7.94µM*
COc1ccc(C(=O)N[C@@H]2CN(c3ncccn3)C[C@H]2CO)cc1F | 5.0%
COC(=O)c1cc2n(n1)CCCN(C(=O)c1ccc(OC)nc1OC)C2 | -1.2%
COC(=O)c1ccc2c(c1)N(CC(=O)Nc1ccc(OC)c(Cl)c1)C(=O)c1ccccc1S2 | i
O=C(C1CCC1)N1CC(Oc2ccccc2-c2nc(-c3cnccn3)no2)C1 | 10µM*
NC(=O)[C@@H](Cc1ccccc1)NC(=O)[C@@]1(O)C[C@@H](O)[C@H](O)[C@@H](NC(=O)c2cccnc2)C1 | 5.7%
CN(Cc1csc(-c2ccccc2)n1)C(=O)c1ccc(-n2cnnn2)cc1 | -20.2%
